From PubChem
Only some compounds are listed: those with a hit (about 2.5% of all), similar ones and a draw of the others.
Cruzain inh noDet: cruzain (T. cruzi) inhibition without detergent. AID 1476. 200,000 compounds, 2.3% hits. P25779. Potency, µM, usual class: inhibitors. purified cruzain, Z-FR-AMC fluorescence, no detergent; further: nearly all actives have a fitted effect of over 40% in size
Target sequence (P25779 123-467 limits assumed): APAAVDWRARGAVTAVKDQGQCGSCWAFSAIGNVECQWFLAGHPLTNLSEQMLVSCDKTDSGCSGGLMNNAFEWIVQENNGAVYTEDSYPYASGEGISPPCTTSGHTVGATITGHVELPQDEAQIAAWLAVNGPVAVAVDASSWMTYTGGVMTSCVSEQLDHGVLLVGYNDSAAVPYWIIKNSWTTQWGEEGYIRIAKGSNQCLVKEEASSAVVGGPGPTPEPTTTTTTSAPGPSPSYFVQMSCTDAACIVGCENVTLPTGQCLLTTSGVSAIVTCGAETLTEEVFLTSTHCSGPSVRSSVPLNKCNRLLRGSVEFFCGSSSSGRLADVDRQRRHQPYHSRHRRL
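Detergent-free condition (0.00005% Triton X-100) in acetate buffer pH 5.5 with DTT. 1.5 nM enzyme and compound were pre-mixed 15 min, then 2 uM Z-FR-AMC substrate added; reaction progress from fluorescence change between first and third reads (60 s).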
Cruzain Triton: blocks cruzain activity in presence of Triton detergent | purified cruzain, Z-FR-AMC fluorescence, 0.01% Triton | Potency, µM, hits mostly inhibitors | 200,000 compounds, 0.43% hits; further: nearly all actives have a fitted effect of over 40% in size
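Z-FR-AMC hydrolysis (2 uM substrate) by cruzain (1.5 nM) monitored kinetically at ex 360/em 450 nm after 15 min room-temperature compound exposure; 0.01% Triton X-100, pH 5.5, 5 mM DTT.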
Hits are given with their value; . = inactive; ? = inconclusive; ! = a repeat was not active. The call rests on the fitted dose curve; in most records, active means well fitted curve in the direction sought with a large enough effect; inconclusive means small, poorly fitted or top-dose-only effect, or another doubt; inactive means no such curve, though single readings can be large; an effect the other way counts as inactive or inconclusive.

SMILES	Cruzain inh noDet	Cruzain Triton
O=C(NCCCCc1ccccc1)C12CN(Cc3ccccc3)CC1C(c1cccc([N+](=O)[O-])c1)=NO2 (configuration not stated)	.	.
COCCn1c(=NC(=O)c2ccc(S(=O)(=O)N3CCc4ccccc4C3)cc2)sc2cc(OC)ccc21	4µM	.
Cc1ccccc1OCC(=O)N/N=C/c1ccc2c(c1)OCCO2	.	.
OC(CNCCC1C=Nc2ccccc21)Cn1c2ccc(Cl)cc2c2cc(Cl)ccc21 (configuration not stated)	6.3µM	.
COc1ccc(C2Nc3ccccc3C(=O)N2Cc2ccco2)cc1COc1ccc(NC(C)=O)cc1 (configuration not stated)	?	.
CN(CCC(=O)O)C1=Nc2ccc(Cl)cc2C(c2ccccc2)=[N+]([O-])C1	.	.
CCN1CCc2c(sc(NC(=S)NC(=O)c3ccccc3)c2C#N)C1	.	.
Cc1cc(C)cc(NC(=O)CSc2nncn3c2cc2occc23)c1	.	.
CCOC(=O)N1CCc2c(sc(NCc3cccs3)c2C(=O)Nc2cc(Cl)ccc2OC)C1	.	.
CCOc1ccc(NC(=O)c2ccc3c(c2)CCN3S(=O)(=O)c2ccc(Cl)cc2)cc1	?	.
O=C(NCCC1=CCCCC1)c1ccc2c(c1)N(Cc1ccccc1)C(=O)c1ccccc1S2(=O)=O	?	.
CC1(C)Cn2c(nnc2-c2ccccc2)S1	.	.
Cc1[nH]c(=O)[nH]c(=O)c1CSc1nnc([C@@H](NC(=O)OC(C)(C)C)C(C)C)o1	.	.
O=C(Cn1c(=O)n(Cc2ccc3c(c2)OCO3)c(=O)c2ccc(C(=O)NC3CCCCC3)cc21)Nc1ccccc1F	13µM	.
Cc1cc(C)c(-c2csc(NC(=O)COC(=O)c3ccc4c(c3)OCO4)n2)c(C)c1	?	.
NC(=O)NC(N)=O	.	.
N#CC1=C(N)Oc2c(ccc3ccccc23)C1c1ccsc1 (configuration not stated)	.	.
Cc1cccc(NC(=O)Cn2nnc(C(=O)Nc3ccc(F)c(Cl)c3)c2N)c1	25µM	.
Cc1cccc(OCCn2c(SCC(=O)O)nc3ccccc32)c1	.	.
COc1ccc(C2C(C#N)=C(N)N(c3ccccc3)C3=C2C(=O)CCC3)cc1Cn1cc([N+](=O)[O-])cn1 (configuration not stated)	20µM	.
c1nc(N2CC2)c2cnn([C@@H]3CCCCO3)c2n1	.	.
CCOC(=O)CNC(=O)O[C@@H]1C(=O)c2cc(OC)ccc2O[C@H]1c1cccc(OC)c1	.	.
COC(=O)CN1C(=O)CSc2ccc(S(=O)(=O)Nc3cccc(C)c3C)cc21	.	.
COc1ccc(Cl)cc1NC(=O)c1nc(S(C)(=O)=O)ncc1N(Cc1ccc(C)cc1)Cc1ccco1	?	.
CSc1nsc(/C=C/Nc2ccc(C)cc2)c1C#N	3.2µM	.
SMILES	Cruzain inh noDet	Cruzain Triton
O=C(COC(=O)CN1C(=O)c2ccccc2C1=O)Nc1ncc(Cl)cc1Cl	.	.
Cc1ccccc1CN1C(=O)c2ccccc2Sc2ccc(C(=O)NCc3ccccc3)cc21	31.6µM	.
Cc1ccc(C)c(Cn2c3ccccc3c3cnn(CC(=O)NC(C)CCc4ccccc4)c(=O)c32)c1 (configuration not stated)	.	.
CC(C)(C)C(=O)CP(=O)(O)O	.	.
Cc1ccc(C2c3cccn3CCN2S(=O)(=O)c2ccc([N+](=O)[O-])cc2)cc1 (configuration not stated)	32µM	.
O=C(O)CCn1cnc2c(=S)nc[nH]c21	.	.
O=C(CSc1nc(C2CC2)nc2ccccc12)N1c2ccccc2Sc2ccccc21	25µM	.
O=C1/C(=C/c2ccc([N+](=O)[O-])cc2)C=C(c2ccccc2)N1c1ccccc1	13µM	.
COc1ccc(-c2csc(NC(=O)COc3ccc(N(C)S(=O)(=O)c4ccc(C)cc4)cc3)n2)cc1	7.9µM	.
CN1CCN(c2cc(N3CCc4ccccc4C3)c(F)cc2[N+](=O)[O-])CC1	.	.
CCCCNc1sc(S(=O)(=O)CC)nc1S(=O)(=O)c1ccc(C)cc1	.	.
CC(C)(C)c1ccc(C(=O)NC(=S)Nc2sc3c(c2C#N)CCC3)cc1	10µM	.
O=C(O)C(Cl)Br (configuration not stated)	.	.
CCn1c(CN2CCC(C)CC2)nc2cc(NC(=O)c3cccc([N+](=O)[O-])c3)ccc21	.	.
CCOC(=O)c1oc2ccc(S(=O)(=O)n3nc(-c4ccc(Cl)cc4)cc3N)cc2c1C	13µM	.
CN1c2ccccc2C(C)(C)C12C=Cc1cc(O)ccc1O2 (configuration not stated)	.	.
O=C(NCc1ccco1)c1ccc2c(c1)N(Cc1ccc(Cl)cc1)C(=O)c1ccccc1S2	?	.
Cc1c(C)n(Cc2ccccc2)c2ccc(C(=O)NCCc3ccccc3Cl)cc12	25µM	.
COc1cc(/C=C(/C#N)C(=O)NCCc2c[nH]c3ccccc23)ccc1OCc1ccccc1F	7.9µM	.
N#CCOc1nc(N2CCCC2)nc(N2CCCC2)n1	.	.
O=S(=O)(c1ccccc1)N1CCC[C@@]2(CCN(c3ccccc3)C2)C1	16µM	.
COc1ccc2nc(SCC(=O)Nc3ccc(S(=O)(=O)N4CCCC4)cc3)c(C#N)cc2c1	13µM	.
CCOc1cc(C(=O)N(Cc2nc(-c3ccc(C)cc3)no2)C(C)C)cc(OCC)c1OCC	?	.
Cc1ccc(-c2nc3c4ccccc4n(CC(=O)N4CCN(c5ccc(F)cc5)CC4)c(=O)n3n2)cc1	.	.
COc1cccc(CNC(=O)CCc2c(C)c3cc4c(C)c(C)oc4cc3oc2=O)c1	.	.
SMILES	Cruzain inh noDet	Cruzain Triton
Cc1ccc(-c2csc(Cc3nc(-c4cc5ccccc5oc4=O)cs3)n2)cc1	6.3µM	.
CCC(C(=O)Nc1cc(OC)cc(OC)c1)n1nc(-c2ccc(C)c(C)c2)ccc1=O (configuration not stated)	?	.
COc1cc(-c2ccc(N=Nc3ccc4c(S(=O)(=O)O)cc(S(=O)(=O)O)c(N)c4c3O)c(OC)c2)ccc1N=Nc1ccc2c(S(=O)(=O)O)cc(S(=O)(=O)O)c(N)c2c1O	?	25µM!
O=C(N=Nc1c(O)[nH]c2ccccc12)c1cccc(S(=O)(=O)N2CCCCC2)c1	.	.
COc1ccc(-c2nc3ccc(C(=O)NCc4ccccc4)cc3nc2-c2ccc(OC)cc2)cc1	.	.
O=C(Cc1ccc(-c2ccccc2)cc1)NCCS(=O)(=O)N1CCN(c2ccccc2F)CC1	13µM	.
COc1ccc(/C=C/C(=O)Oc2ccc(/C=N/NC(=O)COc3c(C)cccc3C)cc2)cc1	7.9µM	.
CC(=O)Nc1nnc(SCc2cc(=O)c3cc(C)ccc3[nH]2)s1	.	.
COc1ccc(C2C(C#N)=C(N)OC3=C2C(=O)CCC3)cc1Cn1cc([N+](=O)[O-])cn1 (configuration not stated)	.	.
CC(C)NCc1c(O)c(Br)cc2oc3c(c12)CCCC3	13µM	.
COc1cc2c(cc1OC)C1C(=O)c3c(cc4c(c3O)C=CC(C)(C)O4)OC1CO2 (configuration not stated)	?	.
CCC(=O)N1CCc2cc(Br)cc(S(=O)(=O)N3CCCC(C(=O)Nc4cccc(Cl)c4C)C3)c21 (configuration not stated)	.	.
O=C(O)c1ccc(SSc2ccc(C(=O)O)cn2)nc1	.	.
O=C(NCCc1ccccc1)C(=O)N/N=C/c1ccc2c(c1)OCO2	20µM	.
Cc1[nH]c(N)nc(=S)c1CCC(=O)O	.	.
COc1ccccc1NC(=O)CC1Sc2ccc(C(F)(F)F)cc2NC1=O (configuration not stated)	.	.
